Assay results: PubChem BioAssay AID2012 (Sanford-Burnham Center for Chemical Genomics, 2009)
The whole screen tested about 290,000 compounds, of which about 2,700 (0.93%) were called active. How the calls were made is not given here. This excerpt belongs to a sample that is enriched for actives.

Biological target: Eukaryotic translation initiation factor 4H (Homo sapiens) (UniProt Q15056)
Assay: human eIF4H binding inhibitors, primary screen, translation initiation inhibitor project, biochemical, uHTS, fluorescence polarization (AID 2012);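 further: calls also rest on retests at 20 µM and on dose response follow-up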
Conditions: eIF4H fluorescence polarization binding assay, stronger effect = higher value

Row | Compound | inhibition (at 35 µM) | inhibition (confirmation average, at 20 µM) [%]
1 | CCOC(=O)c1c(S(=O)(=O)NCC(=O)Nc2ccc(C)cc2)c(C)n(C)c1C | -0.1% (inactive) | 
2 | COc1ccc(CCn2c(-c3ccco3)nc3nc4ccccc4nc32)cc1OC | 3.6% (inactive) | 
3 | CCCC(=O)C1CCN(Cc2ccccc2)CC1 | 7.7% (active) | 89.5
4 | COc1cccc(CC(=O)Nc2nc(-c3ccc(OC)c(OC)c3)cs2)c1 | 6.8% (inactive) | 
5 | C=CCn1c(SCc2csc(C)n2)nc2scc(-c3ccc(C)o3)c2c1=O | 4.9% (inactive) | 
6 | O=C(NCC(=O)N1CCN(c2ccccc2O)CC1)c1ccc2ccccc2c1 | 6% (inactive) | 
7 | COc1ccc(COC(=O)c2ccc(Cl)c(S(=O)(=O)N3CCOCC3)c2)cc1F | 1.3% (inactive) | 
8 | C/C(=N\Nc1ncc(Cl)cc1Cl)c1ccc(S(=O)(=O)NCc2ccco2)cc1 | -4.5% (inactive) | 
9 | Cc1ccc(NC2CCCN(C(=O)CCC3(C)CC3)C2)cc1C (stereo not drawn) | -6.4% (inactive) | 
10 | Cc1ccc(-n2c(C)cc(C(=O)CN3C(=O)C(=O)N(C4CCCC4)C3=O)c2C)cc1 | 1.2% (inactive) | 
11 | CCc1c(-c2ccccc2)nc(N)c(C#N)c1-c1cccs1 | -8.4% (inactive) | 
12 | Cc1ccc(NC(=O)CCC(=O)c2ccc(Br)cc2)cc1 | -5% (inactive) | 
13 | Cc1ccccc1C(=O)NC(=S)NC1CC1 | -17.7% (inactive) | 
14 | Cc1cc(NC(=O)CCC(=O)N(CC(=O)NC2CCCC2)c2ccc(F)cc2)no1 | -1.3% (inactive) | 
15 | Cc1cc(/C=C2\SC(=O)N(C)C2=O)c(C)n1-c1cccc(C(=O)O)c1 | 89.5% (active) | 
16 | CN(C(=O)COC(=O)c1cc(-c2ccco2)nc2ccccc12)C1CCS(=O)(=O)C1 (stereo not drawn) | 87.9% (active) | 
17 | CCOc1ccccc1NC(=O)CCc1nnc2ccc(NCc3ccco3)nn12 | 13.1% (inactive) | 
18 | COc1ccc(S(=O)(=O)Nc2ccc(F)cc2)c(C)c1C | 7.4% (inactive) | 
19 | O=C(CNC(=O)C1COc2ccccc2O1)N/N=C/c1cc(Br)c(O)c(Br)c1 (stereo not drawn) | 7.4% (inactive) | 
20 | O=c1[nH]c(/C=C\c2cccc(C(F)(F)F)c2)nc(O)c1[N+](=O)[O-] | 3.5% (inactive) | 
21 | O=C(CCN1C(=O)c2ccccc2C1=O)Nc1cccc(F)c1 | 0.6% (inactive) | 

Row | Compound | inhibition (at 35 µM) | inhibition (confirmation average, at 20 µM) [%]
22 | Cc1cc(NC(=O)[C@H](C)NC(=O)c2ccco2)ccc1Br | -0.5% (inactive) | 
23 | Cc1cc(/C=C2/SC(=O)N(CC(=O)N3CCCC3)C2=O)c(C)n1C | 8.5% (inactive) | 
24 | Oc1ccc(N=Cc2c(O)ccc3ccccc23)cc1 | 19% (inactive) | 
25 | CC1CCC2(CC1)NC(=O)N(CC(=O)c1ccc3c(c1)OCO3)C2=O (stereo not drawn) | -5.1% (inactive) | 
26 | COc1ccc(CSc2nnnn2-c2ccc(O)cc2)cc1F | -12% (inactive) | 
27 | CNC(=O)c1sc(Nc2ccc(OCc3ccccc3)cc2)nc1C | 8% (inactive) | 
28 | COc1ccc(Cl)cc1CSc1ncn[nH]1 | -9.7% (inactive) | 
29 | CN1/C(=C\C=C2\N=C(c3ccc(F)cc3)OC2=O)C(C)(C)c2ccccc21 | 128% (active) | 97
30 | Cc1ccc2nc3c(cc(C(=O)NCCc4ccccc4)c(=N)n3CC3CCCO3)c(=O)n2c1 (stereo not drawn) | 94.7% (active) | 
31 | CC(C)CC(O)C1CCN(C(=O)CCc2nnc(-c3ccc4c(c3)OCO4)o2)CC1 (stereo not drawn) | 11.1% (inactive) | 
32 | O=S1(=O)CCN(Cc2ccccc2Cl)CC1 | 56.9% (active) | 81.5
33 | Cc1cccc(NC(=O)/C=C/c2ccc3c(c2)OCO3)n1 | -2.1% (inactive) | 
34 | COc1ccc(-c2csc(Cc3nc(O)cs3)n2)cc1 | 20.3% (active) | 82.6
35 | COc1cccc(NC(=S)NCc2ccco2)c1 | 22.2% (inactive) | 
36 | O=c1ccn(Cc2ccccc2Cl)cc1 | -2.8% (inactive) | 
37 | N#CC1=C(N)N(c2ccc(F)cc2)C(=O)C1 | 50% (active) | 
38 | CCOC(=O)CC1(NC(=O)c2cc(COc3cncc(Cl)c3)on2)CCCCC1 | -10.4% (inactive) | 
39 | Cc1ccc2c(c1)N(CC(=O)N1CCC(C)CC1)C(=O)c1cccnc1O2 | -17.4% (inactive) | 
40 | CC(C)OC(=O)c1ccc(COc2ccc3ccc(=O)oc3c2)o1 | 1.1% (inactive) | 
41 | COc1ccc(C(C)NC(=S)NC2CCCCC2)cc1OC (stereo not drawn) | -7.9% (inactive) | 
42 | Cc1cc2ccccc2n1CCNC(=O)COc1ccc2ccccc2c1 | 21% (inactive) | 

Row | Compound | inhibition (at 35 µM) | inhibition (confirmation average, at 20 µM) [%]
43 | C/C(=N\NC(=O)CC(C)C)c1c(C(F)(F)F)[nH]n(-c2nc3ccccc3s2)c1=O | -5.6% (inactive) | 
44 | CN(C(=O)c1cc2c(=O)n3ccccc3nc2s1)C1CCCCC1 | -4.1% (inactive) | 
45 | COCCNC(=O)c1ccccc1NS(=O)(=O)c1ccc(C)c([N+](=O)[O-])c1 | 9.2% (inactive) | 
46 | COc1ccc(-c2cc(C(=O)N(C)Cc3ccc(OC)c(OC)c3OC)c3ccccc3n2)cc1OC | 10.7% (inactive) | 
47 | C=CCn1c(C23CC4CC(CC(C4)C2)C3)n[nH]c1=S | -9.9% (inactive) | 
48 | Cc1ccc(-c2n[nH]c(=S)n2/N=C/c2cc3c(cc2[N+](=O)[O-])OCO3)cc1 | 29.5% (inactive) | 
49 | COc1ccc(CCNC(=O)C(=O)NCC2OCCN2S(=O)(=O)c2cccs2)cc1OC (stereo not drawn) | -4.1% (inactive) | 
50 | Cc1cc(C)c2nc(-c3ccco3)cc(C(=O)O)c2c1 | 103% (active) | 
51 | O=S(=O)(c1ccc(Br)cc1)c1nc(-c2ccccc2)oc1N1CCOCC1 | -5.9% (inactive) | 
52 | Cc1ccccc1NC(=O)CN1C(=O)N/C(=C\c2cccn2-c2cccc(C(=O)O)c2)C1=O | 89.1% (active) | 86.1
53 | CCN1C(=O)/C(=c2\s/c(=C3\Sc4ccccc4N3C)c(=O)n2C)N(C)C1=S | -3% (inactive) | 
54 | Cc1cccc(N=C2NC(=O)/C(=C/c3cn(C)c4ccccc34)S2)c1 | 2.5% (inactive) | 
55 | Cc1ccc(-n2c(C)cc(/C=N/Nc3ccc([N+](=O)[O-])cn3)c2C)c(C)c1 | 6.6% (inactive) | 
56 | Cc1cc(/C=C2\SC(=Nc3ccc(N4CCOCC4)cc3)N(C)C2=O)c(C)n1-c1cccnc1 | 2.5% (inactive) | 
57 | NC(=O)c1c(NC(=O)CSc2nc(N)cc(=O)[nH]2)sc2c1CCCC2 | 15.5% (inactive) | 
58 | Cc1cc(OC(C)C(=O)NC2CC(C)(C)NC(C)(C)C2)c2c(C)cc(=O)oc2c1 (stereo not drawn) | -0.9% (inactive) | 
59 | CC(=O)c1cnc(SCC(=O)O)nc1C | -2.4% (active) | 82.3
60 | Cc1ccc(C)c(C(C)NC(=O)C2CCCO2)c1 (stereo not drawn) | 92.8% (active) | 
61 | Cc1ccc(N=C2NC(=O)/C(=C/C=C/c3ccco3)S2)cc1C | 75.9% (active) | 90.3
